# Measurements: PubChem BioAssay
# The source made the active and inactive calls.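 How the source made its calls, unless noted: active means inhibition at or above 50% at 10 µM; inactive means inhibition below 50%.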
# Key:
# [1] = inhibitors of TNFa-induced NFkB p65 translocation, primary screen, imaging, HUVEC, MLSMR starter and 10KST1 sets (AID 438;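 active means inhibition above 20% together with a positive visual image hit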;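 further: compound added about 3h40 before a 20 min TNFalpha stimulation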;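 on inhibition: signal is the nuclear over cytoplasmic p65 intensity ratio per well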); details: HUVEC TNFa-induced p65 nuclear translocation; cell count: measured here: nuclei count (cytotoxicity indicator), at 2.08 µM unless noted; inhibition: at 2 µM, stronger effect = higher value unless noted
# [2] = reduction of polyQ htt aggregates in cells – imaging, exon1htt(103Q)mCFP cells, high-content imaging, primary screen (AID 483;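 active means visual image review flags a hit and inhibition of aggregation exceeds 20%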;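 further: compound exposure lasted 3 days before fixation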;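 on nuclei count: percent of the per-plate median nuclei count of sample wells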); details: exon1htt(103Q)mCFP cell line, aggregate imaging, at 2 µM; inhibition of aggregation: stronger effect = higher value; nuclei count: measured here: cell count, toxicity
# [3] = endothelial E-selectin expression blockers – imaging, HUVEC, immunofluorescence, MLSMR starter and 10KST1 sets, primary screen (AID 487;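 active means visually confirmed hit in the image check and inhibition above 20%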;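 on inhibition: signal is fraction of cell area covered by stained E-selectin grains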;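 on nuclei count: 100% = median nuclei count of all wells on the same plate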); details: HUVEC TNFalpha-induced E-selectin immunofluorescence imaging, at 2 µM; inhibition: stronger effect = higher value; nuclei count: measured here: cell number, toxicity
# [4] = target: Voltage-gated potassium channel subunit beta-2 (Rattus norvegicus) (UniProt P62483); assay: inhibitors of rat Kvbeta2 reductase activity – biochemical, NADPH fluorescence, primary screen (AID 622;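 active means fluorescence slope higher than the sample average by over 3 SD, cut at about -0.22 in these data, passing the limit was not always enough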;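 further: slope of raw intensity against log time taken from 70 to 1610 s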); details: recombinant KvBeta, 4-cyanobenzaldehyde reduction, at 10 µM, stronger effect = higher value
# Chain of Voltage-gated potassium channel subunit beta-2 (Rattus norvegicus) (P62483 whole entry, looked up): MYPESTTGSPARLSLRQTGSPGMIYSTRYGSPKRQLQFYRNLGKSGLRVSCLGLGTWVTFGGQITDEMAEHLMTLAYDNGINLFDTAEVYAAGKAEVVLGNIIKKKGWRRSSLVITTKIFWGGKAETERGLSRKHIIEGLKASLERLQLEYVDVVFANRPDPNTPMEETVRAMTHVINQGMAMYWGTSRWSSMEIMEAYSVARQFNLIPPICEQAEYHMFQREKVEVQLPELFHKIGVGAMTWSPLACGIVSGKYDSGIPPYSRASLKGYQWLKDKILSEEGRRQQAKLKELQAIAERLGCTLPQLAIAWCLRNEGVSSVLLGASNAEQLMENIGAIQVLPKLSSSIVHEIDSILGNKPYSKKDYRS
# [5] = target: Voltage-gated potassium channel subunit beta-2 (Rattus norvegicus) (UniProt P62483); assay: enhancers of rat Kvbeta2 NADPH turnover – biochemical, NADPH fluorescence, primary screen (AID 623;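 active means NADPH fluorescence slope more negative than the mean of all samples by about 3 SD, 99.7% confidence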;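 further: fluorescence intensity change per second fitted from 20 to 320 s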); details: Recombinant KvBeta, NADPH fluorescence decrease slope, 10 min; at 10 µM; stronger effect = lower value
# [6] = target: Alpha-2C adrenergic receptor (Homo sapiens) (UniProt P18825); assay: compounds altering alpha2C-coupled GIRK flux – cell-based, HEK293 alpha2C/GIRK1/2, thallium flux, primary screen (AID 624;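 active means fluorescence slope after compound addition differing from the mean of all screened samples at 99.7% confidence, in either direction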;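 further: slope of fluorescence ratio to pre-addition baseline per second over 15 to 24 s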); details: thallium flux BTC fluorescence, at 10 µM, actives lie on both sides
# Chain of Alpha-2C adrenergic receptor (Homo sapiens) (P18825 whole entry, looked up): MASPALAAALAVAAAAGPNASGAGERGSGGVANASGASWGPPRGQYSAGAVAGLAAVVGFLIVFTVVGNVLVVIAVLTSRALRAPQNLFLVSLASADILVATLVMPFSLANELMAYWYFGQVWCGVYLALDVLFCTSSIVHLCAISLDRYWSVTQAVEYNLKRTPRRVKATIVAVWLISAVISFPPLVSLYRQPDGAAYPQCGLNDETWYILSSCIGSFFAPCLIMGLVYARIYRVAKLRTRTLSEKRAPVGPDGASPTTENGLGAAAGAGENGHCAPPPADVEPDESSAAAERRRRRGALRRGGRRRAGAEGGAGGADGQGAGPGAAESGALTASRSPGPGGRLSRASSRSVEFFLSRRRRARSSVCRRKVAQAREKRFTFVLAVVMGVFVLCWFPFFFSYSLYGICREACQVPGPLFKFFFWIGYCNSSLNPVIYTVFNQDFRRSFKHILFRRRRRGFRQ
# [7] = blockers of RIG-like receptor reporter activation – cell-based, Sendai virus stimulus, luciferase, 10K MLSCN set, TLR/RLR signaling modifier project, primary screen (AID 602276); details: HEK293 RL24 IRF3 luciferase reporter, at 10 µM, stronger effect = higher value;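 further: firefly luciferase from ISG56 promoter only with Renilla not read in this screen; 0% = Sendai virus plus DMSO and 100% = medium plus DMSO without virus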
# [8] = TLR3 IRF3 reporter activation blockers – cell-based, poly I:C stimulus, luciferase, 10K MLSCN set, primary screen (AID 602277;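 active means inhibition of the reporter signal at or above 50%; inactive means inhibition below 50%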); details: HEK293-TLR3 RL24 IRF3 luciferase reporter, at 10 µM, stronger effect = higher value
SMILES,cell count [1],inhibition [1],inhibition of aggregation [2],nuclei count [2] [%],inhibition [3],nuclei count [3] [%],fluorescence slope [4],NADPH fluorescence slope [5],slope [6],inhibition [7],inhibition [8]
CCCCn1c(O)c(C(C)=NC(Cc2c[nH]c3ccccc23)C(=O)OC)c(=O)[nH]c1=O (stereo unspecified),536,-3.4% (inactive),9.6% (inactive),79.6,33.5% (inactive),112,-0.499 (inactive),1.8e-05 (inactive),0.00457 (inactive),0.703% (inactive),14.9% (inactive)
COc1ccc(CN2CCN(c3ccccc3F)CC2)c(OC)c1,420,7.1% (inactive),-8.1% (inactive),109,-39% (inactive),125,-0.38 (inactive),4.4e-05 (inactive),0.00736 (inactive),4.18% (inactive),24.2% (inactive)
O=C(CCCOc1ccc(Cl)cc1Cl)N1CCC2(CC1)OCCO2,751,-20.4% (inactive),-14.9% (inactive),114,-51.1% (inactive),102,-0.365 (inactive),-4.9e-05 (inactive),0.0028 (inactive),-4.5% (inactive),-38.8% (inactive)
CP(C)(=O)CCC(=O)O,347,-7.5% (inactive),-5.3% (inactive),99.6,-100% (inactive),118,-0.434 (inactive),-0.000166 (inactive),0.00678 (inactive),2.85% (inactive),10.1% (inactive)
O=c1c2ccccc2nc(CSc2ncnc3nc[nH]c23)n1-c1ccccc1,546,2.3% (inactive),2.9% (inactive),106,-123% (inactive),103,-0.492 (inactive),-9.1e-05 (inactive),0.00489 (inactive),-0.567% (inactive),13.7% (inactive)
CCCCN1C(=O)NC(=O)C2(Cc3c(nc4c(C)cccn4c3=O)N3CCc4ccccc4C32)C1=O (stereo unspecified),373,-0.5% (inactive),-11.7% (inactive),106,-176% (inactive),111,-0.482 (inactive),-4.8e-05 (inactive),0.0045 (inactive),14% (inactive),32.3% (inactive)
Cc1ccc(C2SCC(=O)Nc3c2c(=O)[nH]n3C2CCOC(C)(C)C2)cc1 (stereo unspecified),378,-0.6% (inactive),-18.2% (inactive),128,-20.4% (inactive),111,-0.37 (inactive),-3.9e-05 (inactive),0.00325 (inactive),18% (inactive),29.8% (inactive)
CC1(C)C(c2ccccc2)=NC(c2cccnc2)N1O (stereo unspecified),309,8.2% (inactive),-17.9% (inactive),108,17.6% (inactive),99.6,-0.495 (inactive),-6.7e-05 (inactive),0.00634 (inactive),14.6% (inactive),25.5% (inactive)
N#Cc1ccccc1Cn1cc(C(=O)C2CC2)c2ccccc21,390,-2.2% (inactive),-0.9% (inactive),101,-50.9% (inactive),107,-0.447 (inactive),-7.2e-05 (inactive),0.00467 (inactive),2.45% (inactive),19.3% (inactive)
COc1ccccc1-n1c(O)c(C=NCc2ccc3c(c2)OCO3)c(=O)[nH]c1=O,758,-13.8% (inactive),-35.1% (inactive),121,-117% (inactive),124,-0.611 (inactive),-5.6e-05 (inactive),0.00662 (inactive),2.15% (inactive),9.73% (inactive)
O=C(Cn1ncc2c3ccccc3n(Cc3ccc(F)cc3)c2c1=O)N1CCC2(CC1)OCCO2,454,2.9% (inactive),-17.5% (inactive),74.9,-167% (inactive),130,-0.295 (inactive),-5.2e-05 (inactive),0.00589 (inactive),7.71% (inactive),2.33% (inactive)
Cn1c(=O)cc(OCC(=O)N2CCN(C3CCCCC3)CC2)c2ccccc21,535,-5.5% (inactive),14.2% (inactive),81.7,-119% (inactive),113,-0.533 (inactive),-5e-05 (inactive),0.00729 (inactive),2.25% (inactive),55.3% (active)
COC(=O)CC1(Cc2ccccc2)C(=O)NC(=O)NC1=O,641,-6.3% (inactive),12.4% (inactive),78,-73.6% (inactive),140,-0.579 (inactive),-2.7e-05 (inactive),0.00355 (inactive),17.2% (inactive),21.5% (inactive)
CN1CCC(N(C)c2ncnc3ccc(Br)cc23)CC1,336,5% (inactive),4.3% (inactive),94.9,42.2% (inactive),79.5,-0.606 (inactive),-3.4e-05 (inactive),0.00666 (inactive),10.9% (inactive),23.5% (inactive)
Cc1ccccc1-n1c(O)c(C=NCCN2CCOCC2)c(=O)[nH]c1=O,335,-9.5% (inactive),-8.6% (inactive),138,-110% (inactive),135,-0.432 (inactive),-2.7e-05 (inactive),0.00516 (inactive),1.33% (inactive),-0.798% (inactive)
CCCCNC(=O)c1c(N)n(CCCOC)c2nc3ccccc3nc12,447,14.6% (inactive),16.7% (inactive),95,0.8% (inactive),111,-0.245 (inactive),-2.4e-06 (inactive),0.00654 (inactive),-5.16% (inactive),-28.3% (inactive)
COc1ccc(C2SCC(=O)Nc3c2c(=O)[nH]n3C2CCCCCC2)cc1OC (stereo unspecified),316,21% (inactive),-0.4% (inactive),97.9,-11.5% (inactive),109,-0.614 (inactive),-4.2e-05 (inactive),0.00412 (inactive),13.9% (inactive),23.3% (inactive)
CCC(=NCC1CCCO1)c1c(O)n(Cc2ccccc2)c(=O)[nH]c1=O (stereo unspecified),707,-6% (inactive),6.5% (inactive),97.1,-57.1% (inactive),120,-0.512 (inactive),-5.3e-05 (inactive),0.00608 (inactive),-5.89% (inactive),19.3% (inactive)
CCN1CCN(Cc2cc(Br)cc(OC)c2O)CC1,579,3.6% (inactive),20.4% (inactive),99.4,-82.5% (inactive),123,-0.441 (inactive),-4e-05 (inactive),0.00663 (inactive),-7.48% (inactive),5.42% (inactive)
CCCCOc1ccc(CN2CCN(CCO)CC2)cc1,644,2.9% (inactive),-4.6% (inactive),115,-3.3% (inactive),96.5,-0.43 (inactive),-0.00013 (inactive),0.00523 (inactive),5.26% (inactive),10.1% (inactive)
COC(=NC1CCCC1)C(O)c1c[nH]c2ccccc12 (stereo unspecified),602,9.7% (inactive),14% (inactive),88.5,-22.4% (inactive),79.7,-0.536 (inactive),-2.7e-05 (inactive),0.00519 (inactive),5.75% (inactive),32.2% (inactive)
